# Bioassay records: PubChem BioAssay, several laboratories
# An excerpt weighted towards active compounds, which were near 0.79% of everything screened.
# AddAB inh – growth inhibition of E. coli expressing H. pylori AddAB, primary screen, AddAB inhibitor project, absorbance | inhibition, % at 11.9 µM | AID 435030, 2010 | hit rate 0.29% among 330,000; in the data active = inhibition above about 12%;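 note: 0% = vehicle wells of infected cells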
# E coli growth-1 – E. coli V3065 growth inhibition, primary screen, counter-screen for AddAB inhibitor project, absorbance, OD600; inhibition, % at 11.9 µM; 18 h; hit rate 0.27% among 330,000; AID 449728, 2010;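 active = inhibition above the campaign's mean inhibition across all tested compounds plus 3 SD, cut at about 9.9% in these data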;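 note: uninfected addAB+ strain grown without phage in ampicillin broth; 0% = DMSO wells and 100% = ciprofloxacin 0.95 µg/ml wells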
# AI-2 QS mod – Vibrio harveyi AI-2 quorum sensing modulators, primary screen, JMH597 strain, luminescence/OD600 ratio; AID 2094, 2009; Vibrio harveyi JMH597 AI-2 luminescence/OD600 ratio, 9 h; stronger effect = lower value; strain lacks LuxN and CqsS sensors; 0 = neutral-control median; hit rate 0.4% among 300,000; activity change, % at 7.5 µM; in the data active = activity change below about -75%, passing the limit was not always enough;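 note: luminescence divided by OD600 gain over 9 h not by final OD600 alone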
# E coli growth-2 – E. coli growth inhibition, primary screen, OD600. Escherichia coli growth, 23 h; stronger effect = lower value. OD600 absorbance (concentration not given with the values). hit rate 0.21% among 330,000. AID 1053175, 2014;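 active = OD600 absorbance below the run mean of sample wells minus 3.6 SD, in any replicate, cut at about 0.56 in these data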
# Tat transport – E. coli Tat export inhibitors, primary screen, MC4100, TorA-mCherry reporter, fluorescence, single point. inhibition, % at 10 µM. hit rate 0.036% among 340,000;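 active = mean replicate inhibition at least 50% and at least half of replicates individually reaching 50%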;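 note: exported cargo escapes ClpAP degradation while cytoplasmic cargo is degraded and loses fluorescence; 0% = median of neutral control wells and 100% = median of NaSCN control wells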
# phage Ecoli inh – growth loss of phage-infected E. coli, primary screen, RecBCD inhibitor project, absorbance, with phage, HTS. inhibition, % at 11.9 µM. hit rate 0.26% among 360,000. AID 651602, 2012; in the data active = inhibition above about 11%
# RecBCD conf – growth loss of phage-infected RecBCD+ E. coli, confirmation, RecBCD inhibitor project, absorbance, E. coli V66, T4 gene 2 phage. inhibition, % at 11.9 µM. shares compounds with phage Ecoli inh. E. coli V66 + T4 2- phage, growth OD. hit rate 45% among 890;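 active = mean inhibition over triplicates exceeding the hit threshold derived in the original primary screen, cut at about 11% in these data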
# Ecoli viability – E. coli viability inhibition, counter-screen for RecBCD inhibitor project, absorbance, high throughput; shares compounds with phage Ecoli inh; absorbance (OD) growth; inhibition, % at 11.9 µM; hit rate 29% among 890; AID 651983, 2013; in the data active = inhibition above about 20%;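 note: E. coli strain V66 grown with compound alone and no phage infection; 0% = bacteria with DMSO vehicle only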
# AddAB counter – growth loss of phage-infected AddAB-carrying E. coli, confirmation, counter-screen for RecBCD inhibitor project, absorbance, E. coli V3065, T4 phage | E. coli expressing H. pylori AddAB + T4 phage, OD growth; gene 2 mutant T4, recBCD-deleted host | hit rate 45% among 890 | AID 651984, 2013 | inhibition, % at 11.9 µM | shares compounds with phage Ecoli inh;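 active = mean inhibition above the solvent-only control wells' mean plus 3 SD, cut at about 22% in these data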;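 note: higher means less bacterial growth from phage killing when AddAB is blocked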
# An asterisk follows results filed as active; . = no result given.
SMILES,AddAB inh,E coli growth-1,AI-2 QS mod,E coli growth-2,Tat transport,phage Ecoli inh,RecBCD conf,Ecoli viability,AddAB counter
OC(CN1CCN(c2ccccn2)CC1)Cn1c2ccccc2c2ccccc21 (configuration not stated),4.9,0.3,19.1,0.615,6.2,11.8*,-4.5,-4.0,-3.6
Oc1c(C(Nc2cccc(C(F)(F)F)c2)c2cccnc2)ccc2cccnc12 (configuration not stated),-0.2,-1.7,23.3,0.694,-5.0,12.3*,2.8,3.6,8.9
O=C(COc1ccccc1Cl)Nc1nnc(S(=O)(=O)N2CCCC2)s1,1.4,1.4,11.7,0.772,2.8,36.2*,-2.1,-2.2,-1.3
CC(=O)N1C(Cc2ccccc2)C=C[C@]1(C)C(=O)NCCc1c[nH]c2ccccc12 (some centres not stated),.,.,.,0.695,.,.,.,.,.
CN(C)c1ccc(C=c2c3ccccc3n3c2c2c([n+]3C)CCCC2)cc1,.,.,.,.,14.0,61.6*,71.7*,97.2*,101.4*
O=C(O)c1cn(-c2ccc(F)cc2)c2cc(N3CCNCC3)c(F)cc2c1=O,.,.,.,.,113.7*,99.4*,102.3*,103.4*,102.6*
Cc1cc(C)nc(Nc2cccc(C(F)(F)F)c2)n1,3.2,-1.6,16.6,0.674,-3.1,3.6,.,.,.
O=C(C=C(O)c1ccccc1)C(=O)NNC(=O)c1ccccc1,.,.,.,0.652,.,.,.,.,.
O=C(CN1C(=O)COc2ccccc21)Nc1ccccc1F,-0.1,1.5,42.4,0.691,21.6,14.1*,-2.7,-2.7,-2.7
O=C(Nc1ccc(S(=O)(=O)N2CCOCC2)cc1)c1ccc([N+](=O)[O-])o1,6.2,4.1,14.1,0.661,-11.9,5.8,.,.,.
O=C(c1ccc(-c2ccccc2)c(F)c1)C1CCCN(CCCn2cccn2)C1 (configuration not stated),3.4,1.0,8.8,0.696,-3.6,99.5*,1.1,1.9,0.7
O=C(/C=C/c1ccc([N+](=O)[O-])cc1)c1ccccc(=O)c1O,.,.,.,.,10.6,16.5*,10.2,12.2,-0.6
CCOC(=O)c1c(C)[nH]c(C)c1C(=O)COC(=O)c1ccc([N+](=O)[O-])s1,-0.9,-0.7,.,0.652,-23.0,1.5,.,.,.
Cc1ccc2nc(-c3ccncc3)c(Nc3ccccc3)n2c1,0.0,-1.6,27.5,0.68,-3.4,2.6,.,.,.
Cc1ccccc1CC(=O)Nc1ccc2c(C)cc(=O)oc2c1,1.7,-0.4,11.1,0.626,8.4,1.8,.,.,.
Nc1c(Cl)ncnc1N/N=C/c1cccnc1,0.0,-0.3,-3.1,.,6.2,2.8,.,.,.
CC(C(=O)Nc1cccc(S(=O)(=O)N2CCOCC2)c1)N1C(=O)C2CC=CCC2C1=O (configuration not stated),.,.,.,0.682,.,.,.,.,.
O=C(CCc1ccccc1)NC(c1cccs1)c1cc(Cl)c2cccnc2c1O (configuration not stated),.,.,45.9,0.642,-12.3,16.8*,8.6,9.2,14.2
O=C(Nc1nnc(-c2ccccn2)o1)c1cccc(Cl)c1,0.4,-7.0,68.2,0.574,-6.2,-6.4,.,.,.
O=C(Oc1coc(CSc2ncccn2)cc1=O)c1cccc([N+](=O)[O-])c1,-0.8,-1.4,5.7,0.684,-0.3,0.6,.,.,.
CN(C)CCOc1ccc2c(c1)C(=O)C(=Cc1ncc([N+](=O)[O-])n1C)C2,.,.,.,.,.,94.9*,86.6*,96.4*,100.2*
